Compound activity deposited in PubChem BioAssay by National Center for Advancing Translational Sciences (NCATS).
Only some compounds are listed: those with a hit (about 8% of all), similar ones and a draw of the others.
HT1080-NT tox – qHTS for induction of synthetic lethality in tumor cells producing 2HG: qHTS for the HT-1080-NT fibrosarcoma cell line. HT-1080-NT fibrosarcoma viability, CellTiter-Glo ATP luminescence, 48 h. 360,000 compounds, 1.6% hits. Potency, µM (top dose mostly 46.1 µM), inactives show at the highest dose activity, negative = less viability, actives largely listed as cytotoxic;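 further: NT is the 2HG producing partner of a matched IDH1 knockdown line; 0% = DMSO-treated cells and -100% = media-only wells without cells; nearly all actives have a fitted effect of over 55% in size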
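750 cells/well, RPMI + 5% FBS; 2 h settle, compound pin-transfer, 48 h at 37 degrees C. CellTiter-Glo 10 min RT, luminescence. Normalized to DMSO and media-only wells.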
MCF10A rereplic – A quantitative high throughput screen for small molecules that induce DNA re-replication in MCF 10a normal breast cells; MCF 10A DNA re-replication, Hoechst nuclear intensity, 48 h; AID 624296, 2012; Potency, µM (series often up to 46.1 µM), inactives show at the highest dose activity, positive = re-replication, hits mostly activators; 350,000 compounds, 2.9% hits; further: % of control where 0% means no effect; nearly all actives have a fitted effect of over 50% in size
KB-3-1 cytotox – qHTS assay for MDR1-selective chemotherapeutics: Primary screen using the parental adenocarcinoma cell KB-3-1; KB-3-1 viability, CellTiter-Glo ATP luminescence, 72 h; Potency, µM (top dose mostly 46.1 µM), usual class: cytotoxic; 400,000 compounds, 1.4% hits; further: on the % scale 0 is the no-effect control and ±100 the full control effect; nearly all actives have a fitted effect of over 60% in size
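72 h, 37 °C compound treatment of KB-3-1 parental cells; CellTiter-Glo added, 10 min, luminescence read. Data corrected against DMSO-only plates and normalized before curve fitting.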
HT1080 IDH1KD tx – qHTS for induction of synthetic lethality in tumor cells producing 2HG: qHTS for the HT-1080-IDH1KD cell line | HT-1080 IDH1 knockdown viability, ATP luminescence, 48 h | Potency, µM (doses to about 46.1 µM), without a hit: at the top dose activity, negative = toxicity, usual class: cytotoxic | 360,000 compounds, 2% hits | AID 686971, 2013;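 further: 0% = DMSO wells and -100% = cell-free medium wells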
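Luminescent ATP read-out (CellTiter-Glo, 10 min at room temperature) after 48 h compound exposure at 37 °C gave viability of IDH1-knockdown HT-1080 cells. Activity was normalised to DMSO and cell-free wells, then fitted as concentration-response curves.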
KB-V1 cytotox – qHTS assay for MDR1-selective chemotherapeutics: Primary screen using the drug-selected MDR subline cells KB-V1; KB-V1 MDR cells viability, CellTiter-Glo, 72 h; Potency, µM (top dose mostly 46.1 µM), usual class: cytotoxic; 400,000 compounds, 3.4% hits; further: on the % scale 0 is the no-effect control and ±100 the full control effect; nearly all actives have a fitted effect of over 60% in size
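Cells of the MDR subline KB-V1 are plated, dosed with compound at multiple concentrations, and incubated 72 h at 37 degrees C; CellTiter-Glo is then added and luminescence read after 10 min.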
SW480 rerep – A quantitative high throughput screen for small molecules that induce DNA re-replication in SW480 colon adenocarcinoma cells; 340,000 compounds, 1.8% hits; SW480 DNA re-replication, Hoechst DNA content imaging, 48 h; AID 624297, 2012; Potency, µM (titrated, usually from 46.1 µM), for the others: top-dose re-replication activation, usual class: activators; further: % of control where 0% means no effect; nearly all actives have a fitted effect of over 55% in size
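Treated cells incubate 48 hr (37 C, 5% CO2), are stained 40 min with Hoechst, and nuclear fluorescence is enumerated; a rise in nuclei with high DNA signal marks re-replication.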
* = called active by the depositor; i = inactive; ? = inconclusive; · = not tested or not shown. The call rests on the fitted dose curve; in most records, active means well fitted curve in the direction sought with a large enough effect; inconclusive means small, poorly fitted or top-dose-only effect, or another doubt; inactive means no such curve, though single readings can be large; an effect the other way counts as inactive or inconclusive. Potency means the concentration at half of the fitted maximal effect.

SMILES	HT1080-NT tox	MCF10A rereplic	KB-3-1 cytotox	HT1080 IDH1KD tx	KB-V1 cytotox	SW480 rerep
O=C(/C=C/c1c[nH]c2ccccc12)c1ccccc1	1%	?	i	-16%	i	18µM*
CC(=O)/C(C#N)=C1\NC(=O)C(Cc2ccc(F)cc2)S1 (centres undefined)	-12%	6%	?	-16%	i	?
COc1cc2nc(N3CCCN(C)CC3)nc(NC3CCN(C)C3)c2cc1OC (centres undefined)	·	·	?	·	i	·
COC(=O)C1=C(C)NC(=O)/C1=C\c1cc(C)n(-c2c(C)cccc2C)c1C	-4%	5.8µM*	i	3%	i	?
O=C1C(=O)C(c2cc(O)c(O)c(O)c2)Oc2cc(O)cc(O)c21 (centres undefined)	·	·	?	·	i	·
N=c1n(CCN2CCCCC2)c2ccccc2n1CC(=O)c1ccc(Cl)c(Cl)c1	21µM*	10µM*	?	21µM*	?	?
CCOc1ccc(C(=O)N(Cc2nc(-c3cccc(C)c3)no2)C(C)C)cc1	·	·	i	·	?	·
CCCC(CCC)=NNc1ccc(S(=O)(=O)Nc2ccccc2OC)cc1[N+](=O)[O-]	3%	?	i	4%	12µM*	2%
O=C(c1ccc(CS(=O)(=O)c2cccc(C(F)(F)F)c2)o1)N1CCN(c2ccccn2)CC1	1%	?	i	-4%	18µM*	1%
C=CCNC(=O)C(=O)NCCOc1ccccc1Cl	?	?	7.3µM*	?	i	21µM*
N=c1n(CCO)c2ccccc2n1Cc1ccccc1F	·	·	i	·	i	·
COc1ccc(C(=O)/C=C/NCc2ccc(C)cc2)cc1	-19%	13µM*	i	3%	i	21µM*
CN(C)c1ccc(/C=N/NC(=O)c2ccccc2Cl)cc1	12µM*	21µM*	?	8.2µM*	?	2.6µM*
CCOc1ccc(NS(=O)(=O)c2ccc(OCC)c3ncccc23)cc1	11µM*	?	?	10µM*	13µM*	21µM*
Cc1cc(C)cc(N2C(=O)CSC23C(=O)N(CC(=O)Nc2ccc(F)cc2F)c2ccccc23)c1 (centres undefined)	·	·	i	·	i	·
CC(=O)Oc1c(C)cc(Cl)cc1C(=O)Nc1ccc([N+](=O)[O-])cc1Cl	?	17%	7.3µM*	1.2µM*	i	6.5µM*
COc1cccc(OCCCCn2c(-c3ccc(Cl)cc3)nc3ccccc3c2=O)c1	·	·	?	·	i	·
COc1cccc(-c2sc3ccccc3c2-c2ccc(OCCN3CCCCC3)cc2)c1	-8%	14%	?	-15%	?	?
Cc1cccc(Cn2c(SCc3ccc(C(=O)NCCc4ccccc4)cc3)nc3cccnc32)c1	·	·	?	·	18µM*	·
CCCCCCc1cc2cc(S(=O)(=O)c3ccc(F)c(Cl)c3)c(=O)oc2cc1O	16µM*	?	i	?	15µM*	2.6µM*
O=C(/C=C/c1ccco1)NC(=S)Nc1ccc(O)c(-c2nc3ccccc3s2)c1	?	8.2µM*	5.8µM*	?	?	?
CCn1ncc(C2=NOC(C(=O)NCC(C)C)C2)c1C (centres undefined)	22%	0%	i	11%	i	-3%
Fc1ccc(CCNc2ncnc3nc[nH]c23)cc1	·	·	i	·	i	·
Cc1ccc(NC(=O)c2c(C(F)(F)F)nn(C)c2SCc2ccc(Cl)cc2)cc1C	?	?	?	?	8.2µM*	?
Cc1ccc(C(=O)Nc2cccc([N+](=O)[O-])c2)cc1S(=O)(=O)Nc1ccc(NC(=O)c2ccccc2)cc1	-1%	5%	i	-2%	i	4%
SMILES	HT1080-NT tox	MCF10A rereplic	KB-3-1 cytotox	HT1080 IDH1KD tx	KB-V1 cytotox	SW480 rerep
CC(C)CSc1ccccc1NC(=O)c1sc2nc(-c3ccncc3)ccc2c1N	·	·	i	·	i	·
COc1ccc(S(=O)(=O)N2CCc3ccccc32)cc1C(=O)NCCc1ccc(S(N)(=O)=O)cc1	5%	-2%	i	3%	i	-10%
COc1ccc2c(c1)[C@H]1[C@H](CO2)[C@H](c2ccccc2)[C@]2(C)C(=O)Nc3cc(Cl)ccc3C(=O)N12	-16%	16µM*	i	-26%	i	?
CCN(CC)c1cc2c(cc1F)c(=O)c(S(=O)(=O)c1ccc(C)cc1)cn2Cc1ccc(F)cc1	·	·	i	·	i	·
CCn1nc(C)c(CN2CCCCC2C(=O)Nc2ccc(Oc3cccnc3)cc2)c1C (centres undefined)	0%	?	i	6%	?	3%
O=C(O)/C=C/C(=O)Nc1ccc(Oc2ccccc2)cc1	-1%	-37%	i	1%	i	-4%
COc1ccc(C(=O)Nc2ccc3ccccc3c2)cc1OC	0%	11%	i	14%	i	-1%
Cc1ccc(-c2nc(C)c(CCNC(=O)C(=O)Nc3ccc(C)c(Cl)c3)s2)cc1	·	·	i	·	i	·
O=C(O)c1sc2cc(C(F)(F)F)cnc2c1-c1ccccc1	-5%	5%	i	-1%	i	-6%
